The record followed here is PubChem BioAssay (NCI).

The nature of assay [1]: NCI Yeast Anticancer Drug Screen. Data for the rad50 strain (AID 155).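 Also: 0% = growth of vehicle-only cultures of the same strain.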 The note with it: S. cerevisiae rad50 strain growth inhibition; at 50.0 µM; active compounds read high. Summed up: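 Inhibition values express reduced yeast growth in compound-treated cultures relative to vehicle-treated controls.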
The nature of assay [2]: NCI Yeast Anticancer Drug Screen. Data for the mec2-1 strain (AID 157). As to conditions: S. cerevisiae mec2-1 strain, at 50.0 µM, active compounds read high. The gist of the method:
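mec2-1 yeast strain, carrying an alteration in DNA damage repair or cell cycle control, was exposed to compounds; growth inhibition was measured relative to vehicle-treated controls.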

Assay [3] can be described thus: NCI Yeast Anticancer Drug Screen. Data for the sgs1 mgt1 strain (AID 161).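 Also: 0% = growth of cultures given vehicle only.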 The note with it: S. cerevisiae sgs1 mgt1 strain, at 50.0 µM, active compounds read high. The gist of the method:
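Percent growth inhibition was derived by comparing compound-exposed mutant yeast with vehicle-exposed cultures. The strain carries alterations in DNA damage repair.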

Assay [4] is described as follows: NCI Yeast Anticancer Drug Screen. Data for the cln2 rad14 strain (AID 165).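 Also: 0% = growth equal to vehicle treated cultures.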 The note with it: S. cerevisiae cln2 rad14 strain, at 50.0 µM, active compounds read high. Summed up: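 Yeast carrying cln2 and rad14 alterations (cell cycle control and DNA damage repair) were exposed to compounds. Growth inhibition was measured against vehicle-treated controls.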
Assay [5] can be described thus: NCI Yeast Anticancer Drug Screen. Data for the bub3 strain (AID 167). As to conditions: S. cerevisiae bub3 mutant strain, at 50.0 µM, active compounds read high. Summed up: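 Steps: expose the mutant yeast strain to compound; grow alongside vehicle-treated cultures; measure growth; express inhibition against the vehicle cultures.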
A short description of assay [6]: NCI Yeast Anticancer Drug Screen. Data for the mlh1 rad18 strain (AID 175). The note with it: S. cerevisiae mlh1 rad18 strain growth inhibition; at 50.0 µM; active compounds read high. The gist of the method: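 Growth inhibition of the yeast strain was measured after compound exposure and expressed relative to vehicle-treated controls. The strain carries defined defects in DNA damage repair.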

Compounds without any hit were thinned out: in the full panel of roughly 79,000, 15% have a hit. Values without a mark were called inactive. The source made the active and inactive calls. Rule as the data show it: active = growth inhibition above about 70%; inactive = the rest.

In the case of `N#CCCc1c(O)ccc2ccccc12`, the growth inhibition is 38.6% in assay [1]; 0.6% in assay [2]; 10.1% in assay [3]; -59.9% in assay [4]; 10.5% in assay [5]; 11.6% in assay [6].

For the compound `C=C(C)C1Cc2c(cc(OC)c3c(=O)c4cccc(O)c4oc23)O1` (stereo unspecified), the growth inhibition is 43.1% in assay [1]; 15.4% in assay [2]; -1.95% in assay [3]; 25.4% in assay [4]; -20.2% in assay [5]; -21.4% in assay [6].

Consider `CC1=CC(=O)C(c2ccccc2)CC1` (stereo unspecified), for which the growth inhibition is -0.2% in assay [1]; -5.65% in assay [2]; 14.8% in assay [3]; -32.7% in assay [4]; -0.75% in assay [5]; -5.3% in assay [6].

As for `CC1=C(CCC(C)CO)OC2CC3C4CC=C5CC(O)CCC5(C)C4CCC3(C)C12` (stereo unspecified), the growth inhibition in assay [1] was 19.1%; in assay [2] it was -0.65%; in assay [3], 43.4%; in assay [4] it was 9.95%; in assay [5] it was 6.3%; in assay [6], 0.85%.

As for `CON(C)S(=O)c1ccc([N+](=O)[O-])cc1` (stereo unspecified), the growth inhibition in assay [1] is 29.8%; in assay [2], 19.1%; in assay [3], 5.45%; in assay [4], -15.6%; in assay [5], -6.05%; in assay [6], 22.1%.

In the case of `COc1cc2ccc(=O)oc2cc1O`, the growth inhibition in assay [1] was 14.6%; in assay [2], 9.35%; in assay [3], 9.05%; in assay [4] it was 19.4%; in assay [5] it was 16.4%; in assay [6] it was 4.05%.

Consider `CN(C)Cc1cc(C(C)(C)CC(C)(C)C)cc(Br)c1O`, for which the growth inhibition in assay [1] is 33%; in assay [2], 21.4%; in assay [3], 30.6%; in assay [4], 28.8%; in assay [5], 39.7%; in assay [6] it was 26.9%.

In the case of `COc1ccc(/C=C2\N=C(SC)NC2=O)cc1`, the growth inhibition in assay [1] is -8.35%; in assay [2], 0.2%; in assay [3], 25.9%; in assay [4] it was 0.95%; in assay [5], 2%; in assay [6], -24.9%.

`CCCCCCN(CCCCCC)C(=S)N/N=C(\C)c1ccccn1`: the growth inhibition in assay [1] was 85% (active); in assay [2], 85.5% (active); in assay [3], 83.7% (active); in assay [4] it was 72.3% (active); in assay [5], 87.6% (active); in assay [6], 82.2% (active).

For the compound `FC(F)C(F)(F)N1c2ccccc2Sc2ccccc21`, the growth inhibition in assay [1] is 27.6%; in assay [2], -6.2%; in assay [3] it was 19.9%; in assay [4] it was 6.9%; in assay [5], 27.1%; in assay [6], 60.1%.

With `COc1ccc(C(=O)Nc2ccccc2C#N)cc1`, the growth inhibition is -0.15% in assay [1]; -4.5% in assay [2]; -9.25% in assay [3]; -1.25% in assay [4]; 1.55% in assay [5]; -3.8% in assay [6].

`C1=CC(=P(c2ccccc2)(c2ccccc2)c2ccccc2)C=C1`: the growth inhibition in assay [1] is 20.4%; in assay [2], 25.1%; in assay [3] it was 10.4%; in assay [4], 38.8%; in assay [5] it was 4.3%; in assay [6], 34%.

With `COc1cc(C=C2N=C(c3ccccc3)N(n3c(-c4ccccc4)nc4ccccc4c3=O)C2=O)cc(OC)c1OC`, the growth inhibition in assay [1] is -7.4%; in assay [2], -6.6%; in assay [3], 9.45%; in assay [4], 7.85%; in assay [5] it was 0.65%; in assay [6], 21.6%.

Take `CCCCCCCC/C=C\CCCCCCCC(=O)OC(C)CC(=O)N(C)C` (stereo unspecified): the growth inhibition in assay [1] is -18.1%; in assay [2] it was -23.4%; in assay [3], 10.6%; in assay [4], -6.55%; in assay [5], -11.6%; in assay [6] it was 3.95%.

With `[N-]=[N+]=NCC(O)Cn1cnc2c(NC(=O)c3ccccc3)ncnc21` (stereo unspecified), the growth inhibition in assay [1] was -14.7%; in assay [2] it was -0.15%; in assay [3], 0.85%; in assay [4], -16.1%; in assay [5] it was 8.6%; in assay [6], 7.2%.

`CCCCCCNC(C)=O`: the growth inhibition in assay [1] is 13.6%; in assay [2], 5.7%; in assay [3], 11.9%; in assay [4] it was 5.7%; in assay [5], -5.5%; in assay [6], -0.55%.

As to `COC1Cc2c(C)c(OC(C)=O)c3cccnc3c2O1` (stereo unspecified), the growth inhibition in assay [1] is 18.6%; in assay [2] it was -17.4%; in assay [3], 10.8%; in assay [4], 18.6%; in assay [5], 4.25%; in assay [6] it was 5.65%.

With `c1cc2cc(C3=NCCN3)[nH]c2cc1C1=NCCN1`, the growth inhibition in assay [1] was 12.8%; in assay [2], 35.4%; in assay [3] it was 29.1%; in assay [4] it was 43.5%; in assay [5], 18.6%; in assay [6] it was 26.2%.

`CCc1cc2ccccc2oc1=O`: the growth inhibition in assay [1] is -1.1%; in assay [2], 3.65%; in assay [3], 0.1%; in assay [4] it was -18.1%; in assay [5] it was 1.55%; in assay [6], -5.85%.

On to `Cc1ccc(C)c(N2C(=O)C(=O)C(c3nc4ccccc4o3)/C(=N/N)C2=O)c1` (stereo unspecified), for which the growth inhibition in assay [1] was -18.8%; in assay [2] it was 34%; in assay [3], 14.2%; in assay [4], -17%; in assay [5], 5.25%; in assay [6] it was -17.8%.

For the compound `CC(=O)NCCc1ccc(C(=O)O)cc1`, the growth inhibition in assay [1] is -17%; in assay [2], -1%; in assay [3], 2.2%; in assay [4] it was -34.2%; in assay [5] it was -11.4%; in assay [6], 3.65%.
